Measured values reported in PubChem BioAssay (Tox21).
Records with an inconclusive call do not appear. Active and inactive are the calls of the source. Unless noted, calls follow the shape of the dose curve; as a rule, active = well fitted curve in the direction sought with a large enough effect in the repeat runs; inconclusive = weak or mixed curves; inactive = no such curve, though single readings can be large; an effect the other way counts as inactive or inconclusive.

Assays:
[1] = qHTS assay to identify small molecule agonists of the peroxisome proliferator-activated receptor delta (PPARd) signaling pathway - cell viability counter screen (AID 743211); also: nearly all actives have a fitted effect of over 55% in size
In short: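 Read-out: CellTiter-Glo luminescence, 30 min RT, measured in the same wells as the beta-lactamase reporter. Cells: GeneBLAzer PPAR delta UAS-bla HEK293H, 3000 cells/well, compound exposure 17 h at 37C.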

[2] = target: Vitamin D3 receptor (Homo sapiens) (UniProt P11473); assay: qHTS assay to identify small molecule agonists of the vitamin D receptor (VDR) signaling pathway (AID 743222; calls by dose curve)
Chain of Vitamin D3 receptor (Homo sapiens) (P11473 whole entry, looked up): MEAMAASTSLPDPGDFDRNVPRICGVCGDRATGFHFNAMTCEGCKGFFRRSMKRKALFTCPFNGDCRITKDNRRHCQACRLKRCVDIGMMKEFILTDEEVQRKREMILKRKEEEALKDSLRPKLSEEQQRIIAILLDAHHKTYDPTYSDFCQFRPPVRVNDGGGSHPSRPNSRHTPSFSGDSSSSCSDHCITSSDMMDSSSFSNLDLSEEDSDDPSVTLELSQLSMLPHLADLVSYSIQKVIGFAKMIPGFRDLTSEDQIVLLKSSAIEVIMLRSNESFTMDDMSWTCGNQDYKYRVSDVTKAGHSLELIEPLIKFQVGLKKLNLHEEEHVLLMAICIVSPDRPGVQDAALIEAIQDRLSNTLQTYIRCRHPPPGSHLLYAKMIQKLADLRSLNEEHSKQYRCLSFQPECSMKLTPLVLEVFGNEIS
In short: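 Agonist activity measured in VDR-bla reporter cells. Exposure 16 h, 37C, 5% CO2; detection by B/G FRET substrate, 2 h RT.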

[3] = target: Peroxisome proliferator-activated receptor delta (Homo sapiens) (UniProt Q03181); assay: qHTS assay to identify small molecule agonists of the peroxisome proliferator-activated receptor delta (PPARd) signaling pathway (AID 743212; calls by dose curve)
Chain of Peroxisome proliferator-activated receptor delta (Homo sapiens) (Q03181 whole entry, looked up): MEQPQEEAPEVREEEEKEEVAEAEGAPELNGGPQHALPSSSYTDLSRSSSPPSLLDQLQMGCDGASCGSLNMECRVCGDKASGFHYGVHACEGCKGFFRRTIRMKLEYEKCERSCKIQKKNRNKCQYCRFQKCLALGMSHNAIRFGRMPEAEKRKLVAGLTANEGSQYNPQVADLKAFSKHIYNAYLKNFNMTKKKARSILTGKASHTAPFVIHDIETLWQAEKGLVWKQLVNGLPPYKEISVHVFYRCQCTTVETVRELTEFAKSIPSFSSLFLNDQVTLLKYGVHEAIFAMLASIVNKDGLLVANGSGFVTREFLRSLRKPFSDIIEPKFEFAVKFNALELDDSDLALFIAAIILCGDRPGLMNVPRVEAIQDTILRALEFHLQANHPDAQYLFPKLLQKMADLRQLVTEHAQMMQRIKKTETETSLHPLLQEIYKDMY
In short: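 Quantitative high-throughput agonist screen in a HEK293H beta-lactamase reporter line under UAS control. Compounds in DMSO, at 37 C. Fluorescence read after 2 h with FRET substrate at room temperature.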

[4] = qHTS assay to identify small molecule antagonists of the peroxisome proliferator-activated receptor delta (PPARd) signaling pathway - cell viability counter screen (AID 743213); also: nearly all actives have a fitted effect of over 50% in size; also: potency is read from the fitted curve at half-maximal effect
In short: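 Luminescence from CellTiter-Glo, added after the bla read and incubated 30 min at room temperature, gives viability of HEK293H PPARd-bla cells exposed to compounds for 17 h at 37 C with 300 nM L165041.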

[5] = qHTS assay to identify small molecule agonists of the farnesoid-X-receptor (FXR) signaling pathway - cell viability counter screen (AID 743218); also: nearly all actives have a fitted effect of over 45% in size; also: potency is read from the fitted curve at half-maximal effect
In short: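 In GeneBLAzer FXR-UAS-bla HEK 293T cells, compounds act for 16 h at 37 C. Cell viability is then scored in the reporter wells by CellTiter-Glo, 30 min at RT, luminescence.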

[6] = qHTS assay to identify small molecule antagonists of the farnesoid-X-receptor (FXR) signaling pathway - cell viability counter screen (AID 743221; active = well fitted cell-killing curve with a large enough effect in the repeat runs, not every such curve was filed as active; also: nearly all actives have a fitted effect of over 50% in size; also: potency is read from the fitted curve at half-maximal effect)
In short: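 HEK 293T FXR-bla cells, 5 h pre-incubation; compound + CDCA 50 uM final, 16 h, 37 C; beta-lactamase FRET read first, then CellTiter-Glo luminescence, 30 min RT.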

[7] = target: Peroxisome proliferator-activated receptor delta (Homo sapiens) (UniProt Q03181); assay: qHTS assay to identify small molecule antagonists of the peroxisome proliferator-activated receptor delta (PPARd) signaling pathway (AID 743215; active = well fitted inhibition curve with a large enough effect in the signal ratio in the repeat runs, not every such curve was filed as active; the % refers to the signal ratio;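 also: cells stimulated with agonist L165041 at 300 nM final during compound exposure; series mostly up to about 62 µM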)
In short: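 Antagonist-mode beta-lactamase reporter screen: HEK293H cells with UAS-bla under PPARd control, stimulated by 300 nM L165041 (final) alongside test compound for 17 h at 37 C, then FRET fluorescence after 2 h substrate incubation.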

[8] = target: Bile acid receptor (Homo sapiens) (UniProt Q96RI1); assay: qHTS assay to identify small molecule antagonists of the farnesoid-X-receptor (FXR) signaling pathway (AID 743217; active = well fitted inhibition curve with a large enough effect in the signal ratio in the repeat runs, not every such curve was filed as active; the % refers to the signal ratio)
Chain of Bile acid receptor (Homo sapiens) (Q96RI1 whole entry, looked up): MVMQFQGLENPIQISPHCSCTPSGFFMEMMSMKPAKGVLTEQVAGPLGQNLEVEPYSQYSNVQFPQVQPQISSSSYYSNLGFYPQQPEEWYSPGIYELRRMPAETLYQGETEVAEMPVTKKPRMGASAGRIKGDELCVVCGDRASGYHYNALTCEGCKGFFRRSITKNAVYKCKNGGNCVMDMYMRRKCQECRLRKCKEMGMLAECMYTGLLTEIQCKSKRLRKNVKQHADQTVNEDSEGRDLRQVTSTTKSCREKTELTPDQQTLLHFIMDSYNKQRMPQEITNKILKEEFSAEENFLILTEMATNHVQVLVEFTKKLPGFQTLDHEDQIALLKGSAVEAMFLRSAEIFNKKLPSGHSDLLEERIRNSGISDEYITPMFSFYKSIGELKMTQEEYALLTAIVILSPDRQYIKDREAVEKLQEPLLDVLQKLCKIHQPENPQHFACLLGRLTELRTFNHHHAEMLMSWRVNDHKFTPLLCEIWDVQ
In short: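 Beta-lactamase reporter under UAS control in HEK 293T cells; compound exposure 16 h at 37 °C in the presence of chenodeoxycholic acid (50 uM final); signal from B/G FRET substrate after 2 h at room temperature.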

[9] = target: Bile acid receptor (Homo sapiens) (UniProt Q96RI1); assay: qHTS assay to identify small molecule agonists of the farnesoid-X-receptor (FXR) signaling pathway (AID 743220; active = well fitted activation curve with a large enough effect in the signal ratio in the repeat runs, not every such curve was filed as active; the % refers to the signal ratio)
In short: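 Beta-lactamase reporter under UAS control in GeneBLAzer FXR HEK 293T cells (5000/well) measured with LiveBLAzer FRET substrate after 2 h at room temperature. Compound exposure lasted 16 h at 37C.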

[10] = target: Vitamin D3 receptor (Homo sapiens) (UniProt P11473); assay: qHTS assay to identify small molecule antagonists of the vitamin D receptor (VDR) signaling pathway (AID 743223; active = well fitted inhibition curve with a large enough effect in the signal ratio in the repeat runs, not every such curve was filed as active; the % refers to the signal ratio)
In short: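 Beta-lactamase reporter read-out: FRET substrate fluorescence after 2 h at room temperature, following 16 h exposure of VDR-bla cells to test compound plus 3 nM (final) 1alpha,25-dihydroxyvitamin D3 agonist at 37C.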

Measured: Potency

C=CC(=O)OCC1CC2CC1C1CCC(COC(=O)C=C)C21 (centres undefined)
inactive: [1] | [2]

C=C(C)CCCC(C)CCO (centres undefined)
inactive: [3] | [4] | [5] | [6]

CCC(C)COC(C)=O (centres undefined)
not listed: [1] | [2] | [10]
inactive: all other assays above

CCn1cc(C(=O)O)c(=O)c2cc(F)c(N3CCNCC3)cc21
inactive: [3] | [4] | [7] | [6]

c1ccc2c(c1)CCc1ccccc1N2
inactive: [3] | [4] | [7] | [5] | [6] | [2]

NCCNCCO
not listed: [1] | [5] | [6]
inactive: all other assays above

CC(O)c1ccccc1 (centres undefined)
not listed: [1] | [8] | [9]
inactive: all other assays above

CCCCCCC(C)(C)C(=O)O
not listed: [1] | [10]
inactive: all other assays above

COc1ccccc1N1CCN(CC(O)COc2cccc3ccccc23)CC1 (centres undefined)
active: [4] 29.8 µM
not listed: [1] | [8] | [9]
inactive: all other assays above

C=COCC(C)C
not listed: [1] | [5] | [6]
inactive: all other assays above

CCN(CC)CCNC(=O)COc1ccc(OC)cc1
not listed: [1] | [7]
inactive: all other assays above

C[C@]12CC[C@@H]3c4ccc(O)cc4CC[C@H]3[C@@H]1CC[C@@H]2OC(=O)CCC1CCCC1
not listed: [1] | [8]
inactive: all other assays above

CCOC(=O)OC(C)OC(=O)[C@@H]1N2C(=O)[C@@H](NC(=O)[C@H](N)c3ccccc3)[C@H]2SC1(C)C (some centres undefined)
not listed: [1]
inactive: all other assays above

CN1CCCN=C1COC(=O)C(O)(c1ccccc1)C1CCCCC1 (centres undefined)
inactive: [3] | [7] | [8] | [5] | [9]

COC(=O)CCS
not listed: [1] | [8] | [9]
inactive: all other assays above

CN(C(=O)CN(CCO)CC(=O)N(C)C(C)(C)Cc1ccccc1)C(C)(C)Cc1ccccc1
inactive: [3] | [4] | [7] | [8] | [9] | [10]

C[C@@]12CCC[C@H]1[C@@H]1CC[C@H]3C[C@@H](O)CC[C@]3(C)[C@H]1CC2
inactive: [3] | [4] | [5] | [9] | [6]

NNC(=O)CP(=O)(c1ccccc1)c1ccccc1
inactive: [3] | [4] | [7] | [6]

CC(C)C(O)(c1ccc(OC(F)(F)F)cc1)c1cncnc1 (centres undefined)
inactive: [1] | [5] | [6] | [2] | [10]

C=CC(=O)[O-].C=CC(=O)[O-].[Zn+2]
not listed: [1] | [8] | [9]
inactive: all other assays above

CCOC(=O)c1ccc(C#Cc2ccc3c(c2)C(C)(C)CCS3)nc1
inactive: [4] | [5]

CCC(C)COC(=O)CC(C)C (centres undefined)
inactive: [4] | [7] | [2] | [10]

OC[C@H]1O[C@@H](n2cnc3c(=S)nc[nH]c32)[C@H](O)[C@@H]1O
inactive: [3] | [9] | [2] | [10]
active: [6] 16.8 µM

C[C@]1(Cn2ccnn2)[C@H](C(=O)O)N2C(=O)C[C@H]2S1(=O)=O
inactive: [4] | [5] | [9] | [2]

C[C@@H](O)[C@H]1C(=O)N2C(C(=O)O)=C([C@H]3CCCO3)S[C@H]12
inactive: [4] | [7] | [8] | [5] | [9] | [6]

O=[N+]([O-])c1cc(C2CCCCC2)c(O)c([N+](=O)[O-])c1
inactive: [9] | [6]

CCOC(=O)[C@H](CCc1ccccc1)N[C@@H](C)C(=O)N(CC(=O)O)C1Cc2ccccc2C1
inactive: [7] | [2] | [10]

O=C=Nc1ccc(Cl)c(Cl)c1
active: [5] 30.4 µM
not listed: [1] | [4] | [6]
inactive: all other assays above

O=c1c(O)c(-c2ccc(O)cc2)oc2cc(O)cc(O)c12
inactive: [4] | [9]

c1csc(SSc2cccs2)c1
inactive: [4] | [7] | [5] | [2] | [10]

CCOc1cccc(-n2cc(C(=O)N3CCN(c4cc(C(=O)O)c5ccccc5c4)CC3)nc2-c2ccc(C)cc2)c1
inactive: [7] | [8] | [6]

O=C1C(=O)c2ccccc2C(O)=C1C1CCC(c2ccc(Cl)cc2)CC1 (centres undefined)
inactive: [4] | [8] | [9] | [10]

CCCCC(CC)COP(=O)(O)O (centres undefined)
inactive: [4] | [5] | [9] | [2]

O=C1c2ccccc2C(=O)C1c1ccc(Br)cc1
inactive: [4] | [7] | [5] | [6] | [2] | [10]

COC(=O)C1=C(C)NC(C)=C(C(=O)O[C@@H]2CCCN(Cc3ccccc3)C2)[C@@H]1c1cccc([N+](=O)[O-])c1
inactive: [4] | [7] | [6] | [2] | [10]

C/C=C(/C(=C/C)c1ccc(O)cc1)c1ccc(O)cc1
inactive: [3] | [9] | [2]

COc1cc(N)c(Cl)cc1C(=O)NC1CCN(CCCOc2ccc(F)cc2)CC1OC (centres undefined)
inactive: [3] | [7] | [6]

C=C(C)[C@@H]1CCC2=CCC[C@@H](C)[C@]2(C)C1
inactive: [4] | [2]

Nc1nc2ccc([N+](=O)[O-])cc2s1
inactive: [6]

O=C(OC(=O)c1ccccc1)c1ccccc1
inactive: [3] | [7] | [5] | [6] | [2]

CN(C)CCC=C1c2ccccc2C=Cc2ccccc21
active: [4] 23.7 µM | [5] 11.9 µM
inactive: [7] | [2] | [10]

CCCC(C(=O)OCCN(CC)CC)(c1ccccc1)c1ccccc1
inactive: [3] | [7] | [5] | [9] | [6] | [2]

O=C(CCCN1CC=C(n2c(=O)[nH]c3ccccc32)CC1)c1ccc(F)cc1
inactive: [3] | [7] | [5]

O=C1Cc2ccccc2N1c1c(Cl)cccc1Cl
inactive: [4] | [7] | [8] | [9] | [6] | [2]

Brc1cc(Br)c(Oc2cc(Br)c(Br)cc2Br)cc1Br
active: [4] 23.9 µM
inactive: [5] | [6]

O=C(O)c1cccc(-c2noc(-c3ccccc3F)n2)c1
active: [6] 11.9 µM
inactive: [4] | [2]

CCCCCCCCC(CCCCCC)C(=O)O (centres undefined)
inactive: [4] | [9] | [2] | [10]

Cc1c(C)c2c(c(C)c1OC(=O)CCC(=O)OCCO)CC[C@@](C)(CCC[C@H](C)CCC[C@H](C)CCCC(C)C)O2
inactive: [3] | [9]

CCCCN(CCN(CCCC)C(=O)N1CCOCC1)C(=O)N1CCOCC1
inactive: [6] | [10]

CC(CC1c2ccccc2CCc2ccccc21)CN(C)C (centres undefined)
inactive: [7] | [8] | [5] | [9] | [6]

CCC(=O)OC
inactive: [5] | [6] | [2] | [10]

CC1=C(Br)C(=O)C(Br)=C/C1=C(/c1ccccc1S(=O)(=O)O)c1cc(Br)c(O)c(Br)c1C
not listed: [1] | [4] | [10]
inactive: all other assays above

CCOC(=O)C1=C(C)NC(C)=C(C(=O)OC)C1c1cccc(Cl)c1Cl (centres undefined)
inactive: [4] | [7] | [8] | [5] | [6]

CCCCC(CC)CN (centres undefined)
inactive: [7] | [2] | [10]

O=[N+]([O-])c1ccc(O/N=C/c2cc(Br)c(O)c(Br)c2)c([N+](=O)[O-])c1
inactive: [8] | [5] | [9] | [2] | [10]

c1ccc(C[n+]2cccc3ccccc32)cc1
not listed: [1] | [3] | [10]
inactive: all other assays above

O=C(Nc1cccc2c(=O)cc(-c3nn[nH]n3)oc12)c1ccc(OCCCCc2ccccc2)cc1
inactive: [3] | [7] | [6]

c1cc(N(CC2CO2)CC2CO2)ccc1Cc1ccc(N(CC2CO2)CC2CO2)cc1 (centres undefined)
inactive: [4] | [6]

Nc1ccc(N=Nc2ccccc2)c(N)c1
inactive: [3] | [8] | [9] | [6]

COc1ccccc1NC(=O)c1cc2ccccc2cc1O
active: [4] 43.6 µM
